Data reported in PubChem BioAssay AID1259415 (National Center for Advancing Translational Sciences (NCATS), 2018).
Several values for one entry are separate records, joined by “and”; a condition that tells them apart may be missing. Equal entries are not always repeated. In all, about 410,000 compounds went through this assay and about 18,000 (4.4%) were called active. Another 7% or so got no clear call; they are omitted. The sample holds actives, similar compounds and a random draw of the others, so the mix is not that of the screen. Values without a mark were called inactive. No stated cut-off is given here; in the data, active means activity change below about -60%; inconclusive means no clear call, values can overlap the other calls; inactive means above about -39%.

Assay: qHTS Assay for inhibitors of the human cytomegalovirus (HCMV)
Settings: HFF cells, HCMV-luciferase reporter, 72 h; at 57.5 µM; hits give low values
In short: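 Compounds were evaluated in HFFs infected with an HCMV luciferase reporter virus (MOI 1 PFU/cell). Luciferase in lysates collected 72 h post infection served as the replication measure.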
On the % scale 0 is the no-effect control and ±100 the full control effect.

**Q.** With CCOc1ccc(OCC)c(NC(=O)c2c(C)nn(-c3ccccc3)c2-n2cccc2)c1 as the compound, how does the activity change, negative = inhibition read?
**A.** -28.6%

**Q.** Which activity change, negative = inhibition does the source give for COC(=O)[C@]12CCCCC=C1N(Cc1cccc3ccccc13)C(=O)[C@H](CC(=O)N1CCOCC1)C2 here?
**A.** 12.2%

**Q.** With Cc1cc2nc(-c3ccc(NC(=O)c4cc5ccccc5o4)cc3)oc2cc1C as the compound, how does the activity change, negative = inhibition read?
**A.** 98.1%

**Q.** For COc1ccc(Br)cc1C1CC(=O)Nc2c1c(C)nn2-c1nc(C)cc(C)n1 (stereo unspecified), which activity change, negative = inhibition is on record?
**A.** -4.09%

**Q.** With O=C(Nc1ccc(F)cc1F)c1cnn(-c2ccc(F)cc2)c1-n1cccc1 as the compound, how does the activity change, negative = inhibition read?
**A.** -4.17%

**Q.** For C=CCNC(=S)N/N=C/c1ccc(C)s1, which activity change, negative = inhibition is on record?
**A.** 0% (active)

**Q.** With CCn1c(NCCc2ccc(OC)c(OC)c2)nc2c1c(=O)n(C)c(=O)n2C as the compound, how does the activity change, negative = inhibition read?
**A.** -71.3% (active)

**Q.** With Cc1ccc(Oc2cc(NC(=O)CCCn3nc(C)c([N+](=O)[O-])c3C)cc([N+](=O)[O-])c2)cc1 as the compound, how does the activity change, negative = inhibition read?
**A.** 3.84%

**Q.** With COc1ccc(C2Nc3ccccc3C(=O)N2c2ccc(Cl)cc2)cc1Cn1cc([N+](=O)[O-])cn1 (stereo unspecified) as the compound, how does the activity change, negative = inhibition read?
**A.** 8.39%

**Q.** With O=C(CSc1nc2ccccc2c(=O)n1-c1ccccc1F)N1CCOCC1 as the compound, how does the activity change, negative = inhibition read?
**A.** -17.8%

**Q.** Which activity change, negative = inhibition does the source give for CC(=O)Nc1ccc(S(=O)(=O)N2CCN(c3ccccc3)CC2)cc1 here?
**A.** -20.6%

**Q.** With COC(=O)c1cc(=O)n(-c2c(Cl)cc(C(F)(F)F)cc2Cl)[nH]1 as the compound, how does the activity change, negative = inhibition read?
**A.** 31.8%

**Q.** Which activity change, negative = inhibition does the source give for CCOc1cccc(SCc2noc(C(=O)NC(C)C)c2C(=O)O)c1 here?
**A.** -61.6% (active)

**Q.** Which activity change, negative = inhibition does the source give for Cc1cc(=O)n(C)c(=O)n1CCCNc1ccccc1 here?
**A.** -33.2%

**Q.** For COC(=O)[C@H](CCSC)NC(=O)Nc1ccc(OC)cc1, which activity change, negative = inhibition is on record?
**A.** 10.5%

**Q.** For CC(=O)c1ccc(N2CCN(c3nc4c(S(=O)(=O)c5ccccc5)nnn4c4ccc(Cl)cc34)CC2)cc1, which activity change, negative = inhibition is on record?
**A.** 8.15%

**Q.** Which activity change, negative = inhibition does the source give for CC(/C=C/c1ccco1)=N/NC(=O)C1COc2ccccc2O1 (stereo unspecified) here?
**A.** 27.4%

**Q.** Which activity change, negative = inhibition does the source give for CCOc1ccc2oc(C(=O)N(CC)CC(=O)Nc3ccc(NC(C)=O)cc3)c(C)c2c1 here?
**A.** -18.7%

**Q.** Which activity change, negative = inhibition does the source give for CC(C)CN(Cc1c(O)ccc2c(=O)c(-c3ccccc3)coc12)CC(C)C here?
**A.** -72.9% (active)

**Q.** For O=C1CCCC2=C1C(c1cccs1)n1nc(SCc3ccccc3)nc1N2 (stereo unspecified), which activity change, negative = inhibition is on record?
**A.** -15.6%

**Q.** Which activity change, negative = inhibition does the source give for Cc1ccc(C(=O)NC23CC4CC(CC(C4)C2)C3)c(Cl)c1 here?
**A.** 20.9%

**Q.** Which activity change, negative = inhibition does the source give for COc1ccc(Cl)cc1NC(=O)CCS(=O)(=O)c1ccc(Br)cc1 here?
**A.** -65.8% (active)

**Q.** For Cc1ccc(S(=O)(=O)NNC(=O)/C=C/c2cccc(F)c2)cc1, which activity change, negative = inhibition is on record?
**A.** -26.4%

**Q.** Which activity change, negative = inhibition does the source give for O=C(/C=C/c1cccc([N+](=O)[O-])c1)NCCSCc1ccco1 here?
**A.** -19.7%

**Q.** Which activity change, negative = inhibition does the source give for O=C(NCCc1ccc(C(F)(F)F)cc1)c1ccc2c(c1)OCO2 here?
**A.** -38.1%

**Q.** For CCCCOc1ccc(Cn2c(=O)oc3ccc(C)cc32)cc1OC, which activity change, negative = inhibition is on record?
**A.** -4.31%

**Q.** For C=CCC1(C#N)C(=S)NC(C)=C(C(=O)OCC)C1c1ccccc1 (stereo unspecified), which activity change, negative = inhibition is on record?
**A.** 21.2%

**Q.** For CCn1c(=O)c(=O)n(CC)c2cc(S(=O)(=O)N3CCc4ccccc43)ccc21, which activity change, negative = inhibition is on record?
**A.** -35.5%

**Q.** With Cc1ccc(-c2nc3ccccn3c2Nc2c(C)cccc2C)o1 as the compound, how does the activity change, negative = inhibition read?
**A.** -20.4%

**Q.** For CCOc1ccc(CNC(=O)c2cc(=O)[nH]c3ccc(S(=O)(=O)N4CCCCC4)cc23)cc1, which activity change, negative = inhibition is on record?
**A.** 66.7%

**Q.** For CC(C)NC(=O)N1CCN(c2ccncc2S(=O)(=O)N2CCCCC2)CC1, which activity change, negative = inhibition is on record?
**A.** 9.43%

**Q.** With O=C1NC(Nc2nc3ccccc3s2)(C(F)(F)F)C(=O)N1C1CCCCC1 (stereo unspecified) as the compound, how does the activity change, negative = inhibition read?
**A.** -63.1% (active)

**Q.** With CCc1nnc(SCc2c(F)cccc2Cl)c2cc3sccc3n12 as the compound, how does the activity change, negative = inhibition read?
**A.** -67.2% (active)

**Q.** For Cc1cc(NS(=O)(=O)c2ccc3oc(=O)c4ncn(C)c4c3c2)ccc1Br, which activity change, negative = inhibition is on record?
**A.** -24.9%

**Q.** For CNS(=O)(=O)c1ccc(N2CCCC2=O)c([N+](=O)[O-])c1, which activity change, negative = inhibition is on record?
**A.** -21%

**Q.** Which activity change, negative = inhibition does the source give for COc1cc(-c2noc(C3CCCN(S(=O)(=O)c4cccc(Cl)c4)C3)n2)cc(OC)c1OC (stereo unspecified) here?
**A.** 41.5%

**Q.** Which activity change, negative = inhibition does the source give for CCCCCNC(=O)c1cccnc1SCC(=O)Nc1ccccc1OC here?
**A.** -9.93%

**Q.** Which activity change, negative = inhibition does the source give for CCOc1ccc(CCNC(=O)CN(c2ccc(C)cc2)S(=O)(=O)N(C)C)cc1OCC here?
**A.** -14.8%

**Q.** With CCC(C)N1C(=O)S/C(=C/c2ccc(Sc3nc4ccccc4[nH]3)o2)C1=O (stereo unspecified) as the compound, how does the activity change, negative = inhibition read?
**A.** -91.5% (active)

**Q.** With CCc1ccc(NC(=O)c2nn(-c3ccc(C)cc3)c(=O)n(C)c2=O)cc1 as the compound, how does the activity change, negative = inhibition read?
**A.** -12.5%

**Q.** Which activity change, negative = inhibition does the source give for O=C(Nc1ccc(N2CCN(C(=O)c3ccccc3)CC2)c(Cl)c1)c1ncn[nH]1 here?
**A.** -25.4%

**Q.** Which activity change, negative = inhibition does the source give for CCCn1c(=N)n(CC(O)COc2ccccc2OC)c2ccccc21 (stereo unspecified) here?
**A.** -33.4%

**Q.** For O=C(Cn1c(-c2cccs2)cc2ccccc21)NCCc1ccc(Cl)cc1, which activity change, negative = inhibition is on record?
**A.** -112% (active)

**Q.** For COc1ccccc1CNC(=O)c1ccc(-n2c(C)cc3c2CCCC3)cc1, which activity change, negative = inhibition is on record?
**A.** -28.5%

**Q.** With Cc1ccc(S(=O)(=O)NCC(=O)OCC(=O)N2CCc3ccccc32)cc1 as the compound, how does the activity change, negative = inhibition read?
**A.** -5.73%

**Q.** Which activity change, negative = inhibition does the source give for O=C1Nc2cc(C(=O)N3CCC(N4CCCCC4)CC3)ccc2S/C1=C\c1ccccc1 here?
**A.** -88% (active)

**Q.** Which activity change, negative = inhibition does the source give for Cn1c(=O)[nH]c(=O)c2c1nc(NCCc1ccccc1)n2Cc1ccc(F)cc1 here?
**A.** 26.5%

**Q.** With CCn1c(C)c(C)c2cc(C(=O)N3CCN(c4cccc(C)c4C)CC3)ccc21 as the compound, how does the activity change, negative = inhibition read?
**A.** 0% and 13.6%

**Q.** For COc1ccc(S(=O)(=O)N2CCN(c3ncnc4c(-c5ccccc5)nsc34)CC2)cc1, which activity change, negative = inhibition is on record?
**A.** 3.62%

**Q.** With CC(Nc1ccc(-c2nc(-c3ccco3)no2)cc1[N+](=O)[O-])c1ccccc1 (stereo unspecified) as the compound, how does the activity change, negative = inhibition read?
**A.** 41.2%

**Q.** With COCCN(CC(=O)Nc1ccccc1C)S(=O)(=O)c1ccc(S(=O)(=O)N2CCCC2)cc1 as the compound, how does the activity change, negative = inhibition read?
**A.** 26.9%

**Q.** Which activity change, negative = inhibition does the source give for COc1ccccc1C(=O)COC(=O)CNS(=O)(=O)c1ccc(NC(C)=O)cc1 here?
**A.** 5.34%

**Q.** Which activity change, negative = inhibition does the source give for CCN1CCN(c2nc(Nc3cc(OC)ccc3OC)nc(Nc3cc(OC)ccc3OC)n2)CC1 here?
**A.** -64.4% (active)

**Q.** For CCn1c(-c2cc(OC)ccc2OC)csc1=Nc1c(C)n(C)n(-c2ccccc2)c1=O, which activity change, negative = inhibition is on record?
**A.** -25.8%

**Q.** Which activity change, negative = inhibition does the source give for Cn1c(=O)n(C)c2cc(S(=O)(=O)Nc3ccc(F)cc3)ccc21 here?
**A.** 41.5%

**Q.** With CCOc1ccc(-n2c(C)nc3c(cnn3-c3ccc(C)cc3)c2=O)cc1 as the compound, how does the activity change, negative = inhibition read?
**A.** -26.3%
